Bioassay records (PubChem BioAssay)
hiPSC survival – enhancers of single-cell hiPSC survival, primary screen, ATPlite luminescence. AID 602274, 2012. 100% = ROCK inhibitor wells, 0% = DMSO. survival enhancement, % at 20 µM. hit rate 0.044% among 360,000; in the data active = survival enhancement above about 18%;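 note: cells exposed to compounds for 16 hours before the ATP read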
TRAIL sens C8 – viability loss with TRAIL in NB7+C8 cells, primary screen, TRAIL sensitizer project, cell-based, ATPlite luminescence; inhibition (viability loss, TRAIL sensitization), % at 10 µM; hit rate 1% among 360,000; AID 624354, 2012;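 active = compounds causing at least 50% loss of cell viability in the single-dose screen, relative to plate controls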
PPC-1+TRAIL kill – compounds killing PPC-1 cancer cells with TRAIL present, primary screen, TRAIL potentiator project, ATPLite luminescence, uHTS. PPC-1 cells + TRAIL, ATPLite viability luminescence. cell killing (% activity), % at 4 µM or 5 µM. hit rate 0.41% among 220,000;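 active = cell killing above 50% in the first pass at 4 µM, then a duplicate retest at 5 µM averaging 50% or more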
KKLEB tox – cytotoxicity in KKLEB CF airway cells, primary screen, cytotoxicity control for CF NF-kB inhibitor project, cell-based, uHTS, fluorescence assay plates. KKLEB CF airway cells viability, ATPlite luminescence, overnight; active compounds read low; cells stimulated with P. aeruginosa culture filtrate. hit rate 0.36% among 360,000. activity change (cytotoxicity), % at 5 µM;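 active = corrected activity change at or below -50% at 5 µM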
HIF-2a inh – HIF-2a reporter inhibitors, primary screen, luminescence, 786-0 RCC cells; 786-0 RCC cells HIF-2a reporter, luciferase luminescence, overnight; inhibition, % at 18.8 µM; hit rate 0.72% among 360,000; AID 624352, 2012;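 active = inhibition of the luminescence signal of 40% or more relative to plate controls, in a single-dose primary screen at 18.75 µM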
CF NFkB inh – inhibitors of PAF-induced NF-kB signaling, primary screen, cell-based, GFP fluorescence, uHTS; hit rate 0.86% among 360,000; inhibition, % at 5 µM; KKLEB NF-kB-GFP reporter, GFP fluorescence overnight; AID 588850, 2011;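 active = at least 50% inhibition at 5 µM, scaled per plate between neutral and stimulator controls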;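 note: PAF is a Pseudomonas aeruginosa culture filtrate used as stimulus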
Mdm2 MdmX conf – retested Mdm2-MdmX interaction blockers, confirmation, cell-based, luminescence, single concentration, set 2; SaOS-2 split-luciferase Mdm2/MdmX complementation; hit rate 99% among 740; inhibition, % at 8 µM; shares compounds with HIF-2a inh; AID 504601, 2011;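 active = mean inhibition of the luminescence signal across two replicates at or above 26 percent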
Target sequence (O15151 whole entry, looked up): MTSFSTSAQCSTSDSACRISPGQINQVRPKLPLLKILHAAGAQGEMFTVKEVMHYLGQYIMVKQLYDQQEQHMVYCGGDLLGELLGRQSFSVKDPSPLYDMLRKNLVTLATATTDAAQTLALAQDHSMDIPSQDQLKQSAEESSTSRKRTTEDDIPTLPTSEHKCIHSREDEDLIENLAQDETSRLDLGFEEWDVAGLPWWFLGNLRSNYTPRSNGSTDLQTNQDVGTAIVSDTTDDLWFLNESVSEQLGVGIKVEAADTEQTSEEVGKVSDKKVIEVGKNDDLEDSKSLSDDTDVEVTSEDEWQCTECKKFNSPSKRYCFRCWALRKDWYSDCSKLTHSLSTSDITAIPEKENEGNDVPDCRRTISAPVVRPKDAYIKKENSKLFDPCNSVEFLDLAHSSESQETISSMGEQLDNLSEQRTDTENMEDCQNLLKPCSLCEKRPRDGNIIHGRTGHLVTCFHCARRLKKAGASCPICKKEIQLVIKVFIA
Target sequence (Q00987 whole entry, looked up): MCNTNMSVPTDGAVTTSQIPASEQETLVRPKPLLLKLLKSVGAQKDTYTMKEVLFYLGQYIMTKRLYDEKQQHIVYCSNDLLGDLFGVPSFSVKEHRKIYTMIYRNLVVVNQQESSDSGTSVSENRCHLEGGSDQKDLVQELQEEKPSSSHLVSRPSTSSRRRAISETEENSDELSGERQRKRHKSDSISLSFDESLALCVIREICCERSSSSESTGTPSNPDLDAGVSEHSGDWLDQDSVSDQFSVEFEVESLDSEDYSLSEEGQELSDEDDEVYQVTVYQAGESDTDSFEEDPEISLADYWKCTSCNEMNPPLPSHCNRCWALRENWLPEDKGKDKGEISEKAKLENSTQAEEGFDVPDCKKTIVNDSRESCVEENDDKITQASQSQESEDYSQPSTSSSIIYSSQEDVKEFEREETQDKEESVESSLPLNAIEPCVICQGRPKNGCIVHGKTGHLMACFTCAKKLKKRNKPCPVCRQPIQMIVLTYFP
HIF-2a inh conf – HIF-2a reporter inhibitor retest, confirmation, luminescence, 786-0 RCC cells. inhibition, % at 18.8 µM. hit rate 56% among 1,800. HIF-2a luciferase reporter luminescence, overnight. shares compounds with HIF-2a inh;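 active = mean inhibition across four replicates of at least 40 percent at the single tested concentration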
HIF-1a cs – HIF-1a luciferase reporter signal reduction – MiaPaCa-2 cells, single concentration, counter-screen for HIF-2a inhibitor project, confirmation; shares compounds with HIF-2a inh; MiaPaCa-2 HIF-1a luciferase reporter, desferoxamine, overnight; inhibition, % at 18.8 µM; hit rate 72% among 1,800;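 active = mean inhibition of the reporter signal across four replicates at the single tested dose of 50% or more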
Each line names hits and unclear results; the compound was inactive in the other large screens (follow-up assays come after a bar, where shown). Hits are enriched below; roughly 2.2% of the tested compounds scored in any of these assays.

CCCOc1ccc(-c2nc(SCc3ccccc3)[nH]c(=O)c2C#N)cc1OC	none (no result: PPC-1+TRAIL kill)
CNC[C@@H](Cc1ccccc1)NC[C@@H](CC1CCCCC1)NCCCc1ccccc1	TRAIL sens C8 96.2, KKLEB tox -95.8, HIF-2a inh 85.4, CF NFkB inh 84.6 (no result: PPC-1+TRAIL kill) | Mdm2 MdmX conf 103.2 | HIF-2a inh conf inactive | HIF-1a cs 106.3
Cc1nn(-c2ccccc2)c2[nH]c(=O)cc(C(F)F)c12	none (no result: PPC-1+TRAIL kill)
COc1ccc(-c2cc3c(=O)n(CC(=O)NCCCN4CCC(N5CCCCC5)CC4)nc(C)n3n2)cc1	none (no result: PPC-1+TRAIL kill) | Mdm2 MdmX conf 73
CC1Cc2ccccc2N1c1ncnc(N)c1[N+](=O)[O-] (configuration not stated)	CF NFkB inh 85 | Mdm2 MdmX conf 102
CCn1nc(C)c(CNCc2cn[nH]c2-c2cc3ccccc3o2)c1C	none
COCCNc1nc(N)c([N+](=O)[O-])c(NC2CCCCC2)n1	none (no result: PPC-1+TRAIL kill)
CCOC(=O)c1c(C)nn(-c2ccc(NC(=O)c3c(C)noc3C)cc2)c1C	HIF-2a inh 65.5 (no result: PPC-1+TRAIL kill) | HIF-2a inh conf 80.3 | HIF-1a cs inactive
CCCC1O[C@@H]2CC3C4CCC5=CC(=O)C=C[C@]5(C)C4C(OC(C)=O)C[C@]3(C)[C@]2(C(=O)COC(C)=O)O1 (some centres not stated)	none
CC(C)(C)c1nc(SCC(=O)Nc2nc3c(s2)CCCC3)c2ccccc2n1	none | Mdm2 MdmX conf 101
COc1ccccc1CNC(=O)COc1ccc(S(=O)(=O)N2CCOCC2)cc1C	none (no result: PPC-1+TRAIL kill)
CS(=O)(=O)c1ncc(Cl)c(C(=O)Nc2ccc3ccccc3c2)n1	KKLEB tox -100, HIF-2a inh 95, CF NFkB inh 89 | HIF-2a inh conf 97 | HIF-1a cs 91
COc1cc(NS(C)(=O)=O)ccc1Nc1c2ccccc2nc2ccccc12	HIF-2a inh 55 (no result: PPC-1+TRAIL kill) | Mdm2 MdmX conf 98
Cc1ccc(C#N)c(SCc2nnc(-c3ccc(Cl)cc3)o2)n1	TRAIL sens C8 82, PPC-1+TRAIL kill 64, HIF-2a inh 46 | HIF-2a inh conf 59 | HIF-1a cs 80
O=C(CCCN1C(=O)/C(=C/c2cccs2)SC1=S)Nc1cccnc1	none (no result: PPC-1+TRAIL kill)
FC(F)(F)c1cnc(NNC(=S)Nc2ccccc2)c(Cl)c1	HIF-2a inh 45 (no result: PPC-1+TRAIL kill) | HIF-2a inh conf 61 | HIF-1a cs inactive
O=C(C#Cc1ccccc1)c1ccc([N+](=O)[O-])cc1	HIF-2a inh 40 | Mdm2 MdmX conf 103 | HIF-2a inh conf inactive | HIF-1a cs 89
COc1ccc(C(C(=O)NC2CCCC2)n2c(CSCCOc3ccccc3)nc3ccccc32)cc1 (configuration not stated)	HIF-2a inh 43 (no result: hiPSC survival, PPC-1+TRAIL kill, KKLEB tox, CF NFkB inh) | HIF-2a inh conf 74 | HIF-1a cs 63
CN(C)C=C1C(=O)c2ccccc2C1=O	none
CCCC(=O)NC(c1ccccc1)c1ccc2cccnc2c1O (configuration not stated)	none (no result: PPC-1+TRAIL kill) | Mdm2 MdmX conf 80.2
Cc1c(CC(=O)NCCCCCC(=O)O)c(=O)oc2cc3c(cc12)CCC(C)(C)O3	none (no result: PPC-1+TRAIL kill)
CCC1CCCCN1S(=O)(=O)c1ccc(NC(=O)c2nc(S(C)(=O)=O)ncc2Cl)cc1 (configuration not stated)	TRAIL sens C8 92, KKLEB tox -74, HIF-2a inh 75, CF NFkB inh 87 (no result: PPC-1+TRAIL kill) | HIF-2a inh conf 100 | HIF-1a cs 101
CCc1nc2cc(NC(=O)C3(C)CCCN(C(C)=O)C3)ccc2o1 (configuration not stated)	none (no result: PPC-1+TRAIL kill)
COC(=O)c1c(-c2ccccc2)csc1NC(=O)c1c(-c2ccccc2)noc1C	none | Mdm2 MdmX conf 99
N#C/C(=C\c1cccc([N+](=O)[O-])c1)C(=O)NCc1ccc(Cl)cc1	HIF-2a inh 66 | HIF-2a inh conf 60 | HIF-1a cs 106
Cc1c(C(=O)N2CCN(C3CCS(=O)(=O)C3)CC2)oc2c(F)cccc12 (configuration not stated)	none (no result: PPC-1+TRAIL kill)
COc1ccc(-c2[nH]ncc2-c2ccc(Cl)cc2)c(O)c1	none
O=C(COC(=O)c1ccccc1)NC1CCCCCC1	none (no result: PPC-1+TRAIL kill)
CCCCOc1ccc(C(=O)NCC(=O)NC2CCCCC2)cc1	none (no result: PPC-1+TRAIL kill)
O=C1CC(NS(=O)(=O)c2cccnc2)CN1c1cccc(F)c1 (configuration not stated)	none (no result: PPC-1+TRAIL kill)
O=c1c(Cl)c(Cl)cnn1-c1ccccc1	KKLEB tox -81, HIF-2a inh 94, CF NFkB inh 97 | HIF-2a inh conf 98 | HIF-1a cs 104
COCCc1ccc(OC2(C)CCN(Cc3cccc(OCOC)c3)C2)cc1 (configuration not stated)	none (no result: PPC-1+TRAIL kill)
CCOC(=O)c1cc(-c2csc(Nc3c(C)cc(C)cc3C)n2)on1	HIF-2a inh 57 | HIF-2a inh conf inactive | HIF-1a cs inactive
CC(C)(C)Nc1nc(Cl)nc(NC(C)(C)C)n1	none
COc1ccc(CCC(=O)OCc2csc(CC(=O)Nc3ccccc3C)n2)cc1	none (no result: PPC-1+TRAIL kill)
CCn1c(=O)c([N+](=O)[O-])c(Cl)c2ccccc21	TRAIL sens C8 51.9, HIF-2a inh 91.7, CF NFkB inh 67.2 | Mdm2 MdmX conf 103.0 | HIF-2a inh conf 94.4 | HIF-1a cs 105.6
CC(=O)Nc1ccc(NC(=O)c2sc3nc4n(c(=O)c3c2C)CCCCC4)cc1	HIF-2a inh 79.9 | HIF-2a inh conf 89.6 | HIF-1a cs 90.0
